Experimental data from publication PMC7862700, “An all-to-all approach to the identification of sequence-specific readers for epigenetic DNA modifications on cytosine”.

Columns and labels:
Test in all cases: DAPPL (digital affinity profiling via proximity ligation, sequencing); 10 mM Tris-HCl pH 7.5, 50 mM NaCl, 1 mM DTT, 4% glycerol, room temperature, 30 min; GST-TFs on glutathione beads, 16-mer random dsDNA library, 0.1% formaldehyde crosslink after washing; high values mean tight binding
FEV = target: T1, FEV (Homo sapiens, UniProt Q99581 1-238); conditions: protein: recombinant; tags: N-terminal GST; dsDNA, one strand shown
T1 sequence: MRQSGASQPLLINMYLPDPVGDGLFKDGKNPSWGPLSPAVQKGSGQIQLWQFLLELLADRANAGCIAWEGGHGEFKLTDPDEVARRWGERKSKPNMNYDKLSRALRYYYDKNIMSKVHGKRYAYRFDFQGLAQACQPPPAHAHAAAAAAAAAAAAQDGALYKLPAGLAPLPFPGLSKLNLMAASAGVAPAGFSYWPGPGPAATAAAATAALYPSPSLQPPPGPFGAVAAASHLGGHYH
Summary of the method: (§1)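 In yeast, human transcription factors were expressed with a GST fusion, then pulled down on glutathione beads and given DNA barcodes. Pooled with a tag-only sample, they were exposed to 200 nmole of a 16-mer random double-stranded DNA library (Tris/NaCl/DTT/glycerol buffer, room temperature, 30 min), washed, crosslinked with 0.1% formaldehyde, proximity-ligated using BsaI/T4 ligase for 1 h at 37 °C, PCR-amplified and read on an Illumina NextSeq500. Each hexamer's frequency of reads for a factor, divided by the matching frequency for the tag-only sample, gives the binding signal.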

ETV5 = ETV5 (Homo sapiens, UniProt P41161 1-510); conditions: protein: recombinant; tags: N-terminal GST; dsDNA, one strand shown
Summary of the method: as §1

HSF1 = HSF1 (Homo sapiens, UniProt Q00613 1-529); conditions: protein: recombinant; tags: N-terminal GST; chain copies: 3; dsDNA, one strand shown
Summary of the method: as §1

SPIC = target: T2, SPIC (Homo sapiens, UniProt Q8N5J4 1-248); conditions: protein: recombinant; tags: N-terminal GST; dsDNA, one strand shown
T2 sequence: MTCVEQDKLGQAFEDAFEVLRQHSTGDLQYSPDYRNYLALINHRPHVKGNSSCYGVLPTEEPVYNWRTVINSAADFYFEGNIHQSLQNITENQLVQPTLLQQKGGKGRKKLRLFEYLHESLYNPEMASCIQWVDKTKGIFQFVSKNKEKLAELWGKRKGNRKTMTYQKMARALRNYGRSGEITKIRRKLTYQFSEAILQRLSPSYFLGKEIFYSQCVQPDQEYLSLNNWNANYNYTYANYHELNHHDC
Summary of the method: as §1

ELF4 = ELF4 (Homo sapiens, UniProt Q99607 1-663); conditions: protein: recombinant; tags: N-terminal GST; dsDNA, one strand shown
Summary of the method: as §1

ELK4 = target: T3, ELK4 (Homo sapiens, UniProt P28324-2 1-405); conditions: protein: recombinant; tags: N-terminal GST; dsDNA, one strand shown
T3 sequence: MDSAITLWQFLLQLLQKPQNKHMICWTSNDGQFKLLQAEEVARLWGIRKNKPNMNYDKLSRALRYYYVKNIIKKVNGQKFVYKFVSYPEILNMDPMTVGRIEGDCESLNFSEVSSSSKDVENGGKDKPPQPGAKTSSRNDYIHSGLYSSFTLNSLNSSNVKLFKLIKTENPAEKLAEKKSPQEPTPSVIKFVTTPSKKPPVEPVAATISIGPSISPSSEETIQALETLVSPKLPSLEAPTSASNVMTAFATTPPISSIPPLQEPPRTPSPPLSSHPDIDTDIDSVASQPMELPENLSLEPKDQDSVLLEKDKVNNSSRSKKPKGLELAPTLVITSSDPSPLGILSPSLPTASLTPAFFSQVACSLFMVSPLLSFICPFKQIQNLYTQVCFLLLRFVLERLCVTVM
Summary of the method: as §1

ETV2 = target: T4, ETV2 (Homo sapiens, UniProt O00321 1-342); conditions: protein: recombinant; tags: N-terminal GST; dsDNA, one strand shown
T4 sequence: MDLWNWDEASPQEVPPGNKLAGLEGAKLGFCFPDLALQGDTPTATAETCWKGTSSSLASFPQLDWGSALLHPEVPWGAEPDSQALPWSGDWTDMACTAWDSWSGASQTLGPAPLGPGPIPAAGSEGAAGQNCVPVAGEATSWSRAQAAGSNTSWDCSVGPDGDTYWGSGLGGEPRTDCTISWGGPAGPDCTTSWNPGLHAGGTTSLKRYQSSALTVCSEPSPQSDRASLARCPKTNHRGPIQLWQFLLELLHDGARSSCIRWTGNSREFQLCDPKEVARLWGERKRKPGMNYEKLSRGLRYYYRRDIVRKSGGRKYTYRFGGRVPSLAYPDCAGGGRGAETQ
Summary of the method: as §1

ELF3 = target: T5, ELF3 (Homo sapiens, UniProt P78545 1-371); conditions: protein: recombinant; tags: N-terminal GST; dsDNA, one strand shown
T5 sequence: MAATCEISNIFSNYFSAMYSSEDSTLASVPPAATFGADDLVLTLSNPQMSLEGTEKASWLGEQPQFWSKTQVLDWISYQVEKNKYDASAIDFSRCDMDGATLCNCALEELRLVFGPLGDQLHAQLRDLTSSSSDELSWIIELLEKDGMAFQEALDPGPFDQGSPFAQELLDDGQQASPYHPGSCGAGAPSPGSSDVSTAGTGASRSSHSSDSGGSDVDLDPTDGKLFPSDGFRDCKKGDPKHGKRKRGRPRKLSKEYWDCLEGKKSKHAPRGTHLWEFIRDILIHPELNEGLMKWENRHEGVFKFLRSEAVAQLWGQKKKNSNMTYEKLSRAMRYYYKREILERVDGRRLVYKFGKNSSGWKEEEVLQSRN
Summary of the method: as §1

CRX = CRX (Homo sapiens, UniProt O43186 1-299); conditions: protein: recombinant; tags: N-terminal GST; dsDNA, one strand shown
Summary of the method: as §1

ETV1 = ETV1 (Homo sapiens, UniProt P50549 1-477); conditions: protein: recombinant; tags: N-terminal GST; dsDNA, one strand shown
Summary of the method: as §1

ERF = target: T6, ERF (Homo sapiens, UniProt P50548 1-548); conditions: protein: recombinant; tags: N-terminal GST; dsDNA, one strand shown
T6 sequence: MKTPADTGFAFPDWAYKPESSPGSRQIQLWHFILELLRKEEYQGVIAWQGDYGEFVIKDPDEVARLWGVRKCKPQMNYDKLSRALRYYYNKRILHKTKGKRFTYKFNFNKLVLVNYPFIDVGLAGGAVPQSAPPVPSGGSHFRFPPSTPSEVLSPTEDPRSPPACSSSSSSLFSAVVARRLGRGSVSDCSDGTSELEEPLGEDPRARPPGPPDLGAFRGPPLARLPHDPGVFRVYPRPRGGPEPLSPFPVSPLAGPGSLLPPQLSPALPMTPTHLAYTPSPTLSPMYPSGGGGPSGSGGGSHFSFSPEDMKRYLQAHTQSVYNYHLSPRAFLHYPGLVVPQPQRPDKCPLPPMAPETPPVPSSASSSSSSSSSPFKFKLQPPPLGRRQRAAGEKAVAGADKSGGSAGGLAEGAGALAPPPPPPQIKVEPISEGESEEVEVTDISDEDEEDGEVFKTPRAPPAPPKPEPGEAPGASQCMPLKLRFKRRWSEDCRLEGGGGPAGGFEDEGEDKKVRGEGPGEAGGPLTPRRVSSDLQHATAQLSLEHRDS
Summary of the method: as §1

ETV3L = target: T7, ETV3L (Homo sapiens, UniProt Q6ZN32 1-361); conditions: protein: recombinant; tags: N-terminal GST; dsDNA, one strand shown
T7 sequence: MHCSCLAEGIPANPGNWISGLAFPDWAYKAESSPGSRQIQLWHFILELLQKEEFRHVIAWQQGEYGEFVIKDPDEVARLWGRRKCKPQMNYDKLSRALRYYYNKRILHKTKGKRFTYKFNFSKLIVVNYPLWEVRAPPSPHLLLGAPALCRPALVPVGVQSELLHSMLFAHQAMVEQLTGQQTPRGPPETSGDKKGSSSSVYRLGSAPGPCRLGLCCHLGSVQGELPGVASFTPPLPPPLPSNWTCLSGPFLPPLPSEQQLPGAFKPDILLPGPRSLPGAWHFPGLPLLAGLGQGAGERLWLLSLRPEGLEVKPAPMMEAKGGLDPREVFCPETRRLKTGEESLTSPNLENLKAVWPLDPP
Summary of the method: as §1

ETS2 = target: T8, ETS2 (Homo sapiens, UniProt P15036 1-469); conditions: protein: recombinant; tags: N-terminal GST; dsDNA, one strand shown
T8 sequence: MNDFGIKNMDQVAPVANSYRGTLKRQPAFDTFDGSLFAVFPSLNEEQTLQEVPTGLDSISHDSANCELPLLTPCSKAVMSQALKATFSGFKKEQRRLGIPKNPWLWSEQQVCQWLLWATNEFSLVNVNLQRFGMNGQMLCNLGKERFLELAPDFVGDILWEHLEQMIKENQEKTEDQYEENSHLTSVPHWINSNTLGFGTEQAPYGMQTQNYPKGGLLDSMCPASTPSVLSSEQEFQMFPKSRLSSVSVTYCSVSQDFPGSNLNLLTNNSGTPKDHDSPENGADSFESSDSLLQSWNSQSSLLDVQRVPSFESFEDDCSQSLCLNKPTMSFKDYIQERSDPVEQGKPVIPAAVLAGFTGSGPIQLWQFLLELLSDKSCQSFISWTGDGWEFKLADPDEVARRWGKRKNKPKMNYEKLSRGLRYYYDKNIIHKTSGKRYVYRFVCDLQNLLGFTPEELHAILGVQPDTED
Summary of the method: as §1

SPDEF = target: T9, SPDEF (Homo sapiens, UniProt O95238 1-335); conditions: protein: recombinant; tags: N-terminal GST; dsDNA, one strand shown
T9 sequence: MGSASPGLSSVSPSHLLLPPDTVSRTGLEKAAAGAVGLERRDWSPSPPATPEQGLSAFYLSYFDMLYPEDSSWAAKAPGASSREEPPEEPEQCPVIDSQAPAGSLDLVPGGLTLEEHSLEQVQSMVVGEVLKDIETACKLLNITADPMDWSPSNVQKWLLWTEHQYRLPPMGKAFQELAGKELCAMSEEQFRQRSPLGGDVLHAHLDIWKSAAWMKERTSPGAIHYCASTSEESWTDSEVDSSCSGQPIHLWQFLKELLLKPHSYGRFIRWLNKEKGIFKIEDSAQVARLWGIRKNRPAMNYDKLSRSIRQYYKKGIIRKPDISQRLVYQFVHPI
Summary of the method: as §1

ETV7 = target: T10, ETV7 (Homo sapiens, UniProt Q9Y603 1-341); conditions: protein: recombinant; tags: N-terminal GST; dsDNA, one strand shown
T10 sequence: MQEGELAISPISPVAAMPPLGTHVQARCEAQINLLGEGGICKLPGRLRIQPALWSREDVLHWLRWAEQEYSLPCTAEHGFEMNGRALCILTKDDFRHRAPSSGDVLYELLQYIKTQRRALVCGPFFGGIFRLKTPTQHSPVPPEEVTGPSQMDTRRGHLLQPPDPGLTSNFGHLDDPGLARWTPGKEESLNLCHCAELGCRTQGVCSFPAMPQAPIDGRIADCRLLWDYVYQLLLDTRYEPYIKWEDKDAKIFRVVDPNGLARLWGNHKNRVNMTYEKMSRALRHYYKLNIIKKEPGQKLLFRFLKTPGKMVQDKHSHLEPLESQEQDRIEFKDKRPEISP
Summary of the method: as §1

ELF5 = target: T11, ELF5 (Homo sapiens, UniProt Q9UKW6-2 1-255); conditions: protein: recombinant; tags: N-terminal GST; dsDNA, one strand shown
T11 sequence: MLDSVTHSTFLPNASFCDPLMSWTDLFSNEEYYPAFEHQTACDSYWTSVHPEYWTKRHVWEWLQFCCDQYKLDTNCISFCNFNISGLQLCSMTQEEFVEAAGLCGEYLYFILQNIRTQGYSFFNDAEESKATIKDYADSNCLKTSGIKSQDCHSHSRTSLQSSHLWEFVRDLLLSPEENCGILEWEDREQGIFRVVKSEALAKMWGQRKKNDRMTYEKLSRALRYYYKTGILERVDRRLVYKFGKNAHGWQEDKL
Summary of the method: as §1

ETV3 = target: T12, ETV3 (Homo sapiens, UniProt P41162-2 1-143); conditions: protein: recombinant; tags: N-terminal GST; dsDNA, one strand shown
T12 sequence: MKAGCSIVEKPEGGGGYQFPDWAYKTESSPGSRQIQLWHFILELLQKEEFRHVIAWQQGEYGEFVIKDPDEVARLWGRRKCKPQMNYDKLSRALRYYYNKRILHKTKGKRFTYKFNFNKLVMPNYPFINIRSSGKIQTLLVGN
Summary of the method: as §1

ETV6 = ETV6 (Homo sapiens, UniProt P41212 1-452); conditions: protein: recombinant; tags: N-terminal GST; dsDNA, one strand shown
Summary of the method: as §1

Chain of ETV1 (P50549 whole entry): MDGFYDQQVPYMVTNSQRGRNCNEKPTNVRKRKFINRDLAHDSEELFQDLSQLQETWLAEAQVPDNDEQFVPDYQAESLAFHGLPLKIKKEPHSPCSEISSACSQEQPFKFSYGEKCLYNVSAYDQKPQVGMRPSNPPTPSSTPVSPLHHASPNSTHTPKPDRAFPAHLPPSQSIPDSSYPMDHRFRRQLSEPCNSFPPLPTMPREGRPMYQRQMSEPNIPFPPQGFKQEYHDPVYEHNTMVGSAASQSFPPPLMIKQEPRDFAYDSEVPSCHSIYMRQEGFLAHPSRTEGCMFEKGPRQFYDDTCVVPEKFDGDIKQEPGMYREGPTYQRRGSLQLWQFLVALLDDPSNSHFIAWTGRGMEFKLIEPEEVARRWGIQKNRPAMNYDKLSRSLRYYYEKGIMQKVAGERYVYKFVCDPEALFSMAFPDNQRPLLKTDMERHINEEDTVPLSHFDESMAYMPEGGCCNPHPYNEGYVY
Chain of ETV5 (P41161 whole entry): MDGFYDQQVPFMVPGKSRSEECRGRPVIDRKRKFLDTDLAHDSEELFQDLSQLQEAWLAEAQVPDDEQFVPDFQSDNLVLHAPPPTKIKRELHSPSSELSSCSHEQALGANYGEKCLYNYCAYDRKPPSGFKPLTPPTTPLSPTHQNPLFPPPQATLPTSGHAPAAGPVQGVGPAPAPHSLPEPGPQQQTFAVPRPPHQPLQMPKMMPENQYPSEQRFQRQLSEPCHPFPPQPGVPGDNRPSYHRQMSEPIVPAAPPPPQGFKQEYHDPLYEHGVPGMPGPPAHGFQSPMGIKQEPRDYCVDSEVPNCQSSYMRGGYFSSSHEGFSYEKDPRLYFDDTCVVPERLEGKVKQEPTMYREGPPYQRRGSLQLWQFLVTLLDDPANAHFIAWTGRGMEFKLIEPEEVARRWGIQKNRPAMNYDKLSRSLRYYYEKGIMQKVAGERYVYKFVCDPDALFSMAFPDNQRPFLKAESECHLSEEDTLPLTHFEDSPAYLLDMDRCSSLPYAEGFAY
Chain of ETV6 (P41212 whole entry): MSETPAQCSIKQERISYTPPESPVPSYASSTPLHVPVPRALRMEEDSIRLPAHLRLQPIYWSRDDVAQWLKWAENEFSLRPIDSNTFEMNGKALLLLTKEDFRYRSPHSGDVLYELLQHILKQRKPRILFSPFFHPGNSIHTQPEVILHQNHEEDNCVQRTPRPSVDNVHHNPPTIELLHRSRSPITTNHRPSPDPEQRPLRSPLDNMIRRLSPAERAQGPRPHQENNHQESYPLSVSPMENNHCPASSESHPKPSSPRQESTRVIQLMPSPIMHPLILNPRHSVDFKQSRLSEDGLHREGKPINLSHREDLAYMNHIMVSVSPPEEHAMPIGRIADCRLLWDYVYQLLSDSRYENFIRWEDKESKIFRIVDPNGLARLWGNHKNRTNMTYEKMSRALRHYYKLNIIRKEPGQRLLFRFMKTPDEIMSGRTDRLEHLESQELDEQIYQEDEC
Chain of CRX (O43186 whole entry): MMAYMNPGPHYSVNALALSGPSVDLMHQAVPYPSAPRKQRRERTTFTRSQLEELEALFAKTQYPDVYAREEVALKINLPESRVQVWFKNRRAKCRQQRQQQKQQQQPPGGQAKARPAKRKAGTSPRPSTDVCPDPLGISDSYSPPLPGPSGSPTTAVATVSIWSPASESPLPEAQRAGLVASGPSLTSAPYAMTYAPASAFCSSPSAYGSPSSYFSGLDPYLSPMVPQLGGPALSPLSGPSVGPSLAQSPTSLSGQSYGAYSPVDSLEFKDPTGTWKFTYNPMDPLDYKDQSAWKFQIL
Chain of HSF1 (Q00613 whole entry): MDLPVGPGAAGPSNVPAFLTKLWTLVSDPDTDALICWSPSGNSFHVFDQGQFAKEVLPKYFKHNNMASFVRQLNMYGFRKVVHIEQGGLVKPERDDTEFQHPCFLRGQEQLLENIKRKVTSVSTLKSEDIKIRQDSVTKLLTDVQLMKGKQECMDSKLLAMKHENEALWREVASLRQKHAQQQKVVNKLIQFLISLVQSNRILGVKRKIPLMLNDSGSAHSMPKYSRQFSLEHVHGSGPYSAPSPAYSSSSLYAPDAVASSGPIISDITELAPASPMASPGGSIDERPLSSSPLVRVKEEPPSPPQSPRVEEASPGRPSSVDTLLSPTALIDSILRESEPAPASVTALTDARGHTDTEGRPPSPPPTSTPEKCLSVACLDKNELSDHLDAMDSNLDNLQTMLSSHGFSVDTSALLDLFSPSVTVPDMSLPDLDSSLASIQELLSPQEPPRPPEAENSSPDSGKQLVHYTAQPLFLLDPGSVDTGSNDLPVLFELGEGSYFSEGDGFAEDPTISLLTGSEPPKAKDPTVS
Chain of ELF4 (Q99607 whole entry): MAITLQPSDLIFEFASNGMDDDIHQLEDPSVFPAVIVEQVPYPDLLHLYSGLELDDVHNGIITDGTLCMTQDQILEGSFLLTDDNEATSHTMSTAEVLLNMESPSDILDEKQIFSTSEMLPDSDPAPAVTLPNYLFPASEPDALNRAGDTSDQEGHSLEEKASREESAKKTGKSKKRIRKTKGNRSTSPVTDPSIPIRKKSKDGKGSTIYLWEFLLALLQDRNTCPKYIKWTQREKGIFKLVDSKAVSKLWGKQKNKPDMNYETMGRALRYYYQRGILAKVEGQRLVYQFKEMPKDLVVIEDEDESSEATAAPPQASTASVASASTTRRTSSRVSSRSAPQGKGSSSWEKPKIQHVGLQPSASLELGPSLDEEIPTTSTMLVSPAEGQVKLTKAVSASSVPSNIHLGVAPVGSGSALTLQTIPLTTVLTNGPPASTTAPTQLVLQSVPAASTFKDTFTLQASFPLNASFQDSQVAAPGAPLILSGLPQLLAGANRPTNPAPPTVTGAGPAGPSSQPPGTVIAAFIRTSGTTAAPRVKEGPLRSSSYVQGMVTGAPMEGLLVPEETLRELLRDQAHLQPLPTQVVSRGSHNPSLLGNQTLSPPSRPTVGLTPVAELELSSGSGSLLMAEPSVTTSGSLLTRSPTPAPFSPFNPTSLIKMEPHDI

Sequence: TACATG
- binding signal (FEV): 1.12 fold enrichment (6-mer frequency, TF over GST control)
- binding signal (ETV5): 1.26 fold enrichment (6-mer frequency, TF over GST control)
- binding signal (HSF1): 1.08 fold enrichment (6-mer frequency, TF over GST control)
- binding signal (SPIC): 1.17 fold enrichment (6-mer frequency, TF over GST control)
- binding signal (ELF4): 1.29 fold enrichment (6-mer frequency, TF over GST control)
- binding signal (ELK4): 1.24 fold enrichment (6-mer frequency, TF over GST control)
- binding signal (ETV2): 1.24 fold enrichment (6-mer frequency, TF over GST control)
- binding signal (ELF3): 1.28 fold enrichment (6-mer frequency, TF over GST control)
- binding signal (CRX): 1.09 fold enrichment (6-mer frequency, TF over GST control)
- binding signal (ETV1): 1.21 fold enrichment (6-mer frequency, TF over GST control)
- binding signal (ERF): 1.34 fold enrichment (6-mer frequency, TF over GST control)
- binding signal (ETV3L): 1.2 fold enrichment (6-mer frequency, TF over GST control)
- binding signal (ETS2): 1.2 fold enrichment (6-mer frequency, TF over GST control)
- binding signal (SPDEF): 1.21 fold enrichment (6-mer frequency, TF over GST control)
- binding signal (ETV7): 1.25 fold enrichment (6-mer frequency, TF over GST control)
- binding signal (ELF5): 1.16 fold enrichment (6-mer frequency, TF over GST control)
- binding signal (ETV3): 1.33 fold enrichment (6-mer frequency, TF over GST control)
- binding signal (ETV6): 1.24 fold enrichment (6-mer frequency, TF over GST control)
